# According to PubChem BioAssay (NCATS):
# Results filed as inconclusive are left out. Values without a mark were called inactive. Active and inactive are the calls of the source. Calls come from the whole dose curve; as a rule, active = well fitted activation curve with a large enough effect in the signal ratio, with a control signal flat (not every such curve was filed as active); inconclusive = small, poorly fitted or top-dose-only effect, or effect the other way, or a change in a side signal; inactive = flat fitted curve, though single readings scatter; the % refers to the signal ratio.
# Assay: qHTS Assay for Identification of Small Molecule Agonists for Hypoxia Response Element Signaling Pathway (AID 914); for activation: % of control where 0% means no effect
# Conditions: ME-180 (cervical carcinoma) HRE-bla reporter, beta-lactamase ratio, CoCl2, 17 h; activation: hits give high values
# Description: NIH Molecular Libraries Screening Centers Network [MLSCN]
# NIH Chemical Genomics Center [NCGC]
# Hypoxia-inducible factor-1 (HIF-1) is the major hypoxia-regulated transcription factor that controls cellular responses to low oxygen concentration. HIF-1 is composed of two subunits: hypoxia responsive HIF-1 alpha and constitutively expressed HIF-1 beta, which is also known as aryl hydrocarbon receptor nuclear translocator. During hypoxic conditions, HIF-1 alpha heterodimerizes with HIF-1 beta and translocates into the nucleus where the HIF-1 complex binds to the hypoxia-response element (HRE) and activates expression of target genes such as VEGF (vascular endothelial growth factor). HIF-1 alpha protein levels are elevated in many solid tumors, including those of the cervix and brain. Within tumors, cells that are the greatest distance from blood vessels and therefore the most hypoxic express the highest levels of HIF-1 alpha. Therapeutic blockade of the HIF-1 signaling pathway in cancer cells therefore provides an attractive strategy for development of anticancer drugs.
# Using a beta-lactamase reporter-gene under control of the hypoxia response element, a cell-based assay [CellSensor(TM) HRE-bla ME-180 developed by Invitrogen Corp.] was used to measure hypoxia-induced signaling. Library compounds were measured for their ability to positively modulate the action of EC50 CoCl2 on reporter gene activity. Compounds were screened in a titration series in 1536-well format. Positive modulators were identified based on the AC50 values derived from the screening data.
# NCGC Assay Protocol Summary:
# 2500 cells/5uL in Opti-MEM medium containing 0.5% dialyzed FBS, 0.1 mM NEAA, 1 mM sodium pyruvate and 10 mM HEPES was dispensed into 1536-well plates and cells were cultured at 37 degrees Celsius overnight. Next day 23 nL of compounds or DMSO were delivered to each well using a pin tool, and 1uL of EC50 level of CoCl2, or EC100 level of CoCl2, or assay medium was added. And then the plates were incubated at 37 degrees Celsius for 17 hours. 1 uL of CCF4-dye mixture was added to each well. After incubated at room temperature for 2.5 hours the plates were measured on an EnVision plate reader at Excitation 405nm, Emission1=460nm and Emission 2=530nm. The %Activity was determined from the ratio of 460nm/530nm.
# Potency is the fitted concentration of half-maximal effect.
SMILES,Potency,activation [%]
COCCCNC(=O)c1c(N)n(/N=C/c2cccnc2)c2nc3ccccc3nc12,10 µM (active),–
COc1ccc(CCCNC(=O)CC#N)cc1OC,–,5.59
O=C(CSc1nnc(-c2ccco2)c(-c2ccco2)n1)Nc1ccccc1,–,-14.8
Cc1ccc(CNC(=O)c2cc3c(=O)n4ccccc4nc3n(Cc3ccco3)c2=N)cc1,5.01 µM (active),–
CN(CCNC(=O)c1ccc(/C=N/O)nc1)Cc1ccccc1,–,9.65
C[N+](C)(C)CCN(Cc1cccs1)c1ccccn1,–,3.56
O=c1/c(=C\c2cccn2-c2ccccc2)sc2nc3ccccc3n12,12.6 µM (active),–
COc1ccc(C(=O)OC(C)CN2CCN(C)CC2)cc1OC (stereo not given),–,7.74
CC1(C)CCN(Cc2ccccc2)C1CC#N (stereo not given),–,7.94
Cc1cccc(OCC(=O)NCC(=O)n2nc(C)cc2C)c1,–,14.3
N#CC1=C(N)OC2=C(C(=O)CCC2)[C@]12C(=O)N(CC(N)=O)c1ccccc12,–,-22.1
CC12CN3CC(C)(CN(C1)C3c1ccc(Br)cc1O)C2 (stereo not given),–,-25.5
CCCOc1ccc(Cn2c(O)cc(=O)[nH]c2=O)cc1,–,16.1
O=C(O)C1CC=CCC1C(=O)N1CCN(c2nc(-c3ccccc3)c3ccccc3n2)CC1 (stereo not given),3.98 µM (active),–
COc1ccc(C2C(C#N)=C(N)Oc3n[nH]c(C)c32)cc1CSc1ccccn1 (stereo not given),–,-21.4
C=CCn1c(=S)[nH]c2nc3c(cc2c1=O)COC(C)(C)C3,–,-5.87
CCOC(=O)NC(Nc1sc2c(c1C(=O)OC)CCN(C)C2)(C(F)(F)F)C(F)(F)F,–,6.5
Cc1ccc(S(=O)(=O)c2cc3c(=O)n4ccccc4nc3n(C)c2=N)cc1,7.94 µM (active),–
CC1(C)Cc2nc(NCCN3CCOCC3)c(C#N)cc2CO1,–,3.3
COc1ccc(C2CC(=O)c3sc(N)nc3C2)cc1 (stereo not given),–,-11

SMILES,Potency,activation [%]
COc1cc(NC2=CC(=O)CC(C)(C)C2)cc(OC)c1OC,–,-12.9
CCOC(=O)C(CC(=O)O)N1CCCCC1 (stereo not given),–,11.2
CSc1nc(C)c2c(c1C#N)CCCC2,–,-4.49
Cc1nnc(SCCC#N)n(CCC#N)c1=O,–,15.5
COC(=O)C1=C(N)Oc2cc(C)[nH]c(=O)c2C1c1ccncc1 (stereo not given),–,2.44
CCOc1ccc(-c2nnc3sc(-c4ccccc4OC)nn23)cc1,–,-10.9
Cc1cc(CC(=O)O)c(C)cc1CC(=O)O,–,5.91
COc1ccc(C(=O)Cn2c(Br)nc3c2c(=O)n(C)c(=O)n3C)cc1OC,–,8.03
COC(=O)C(NC(C)=O)(Nc1ccc(Br)cn1)C(F)(F)F (stereo not given),–,3.3
CCOC(=O)C1=C(C)NC(SCC(=O)Nc2nc(C)cs2)=C(C#N)C1c1cccs1 (stereo not given),10 µM (active),–
Fc1ccc(-c2cnc[nH]2)cc1,–,14
O=C(O)CCN(CCC(=O)O)c1nnc(SCc2ccccc2)s1,–,24.5
CCN1CCCC1Cn1cnc2c([nH]c3ccc(C)cc32)c1=O (stereo not given),–,9.56
COc1ccc(C(=O)C2CCCCC2=O)cc1 (stereo not given),–,5.32
CC(C)C1Cc2c(C#N)c(N)n(C)c(=S)c2CO1 (stereo not given),–,-0.94
N#CC1=C(SCC(=O)c2ccccc2)NC2=C(C(=O)CCC2)C1c1ccco1 (stereo not given),10 µM (active),–
CC(CN1CCN(C)CC1)OC(=O)c1ccc(Cl)cc1Cl (stereo not given),–,-4.39
CCCCOc1ccccc1C(=O)NCCCCCC(=O)O,–,8
COc1ccc(C2=CC(c3ccc(C)cc3)n3nnnc3N2)cc1 (stereo not given),10 µM (active),–
CCOC(=O)c1cc2c(=O)n3cccc(C)c3nc2n(C)c1=N,6.31 µM (active),–
